The list is not random: actives were taken first. Their share in the collection is about 4.2%.
hcDAF-12 act = activators of H. contortus DAF-12 nuclear receptor | HEK293 hcDAF-12 lit1-tk-luc reporter, luminescence; 0% DMSO, 100% Δ7-dafachronic acid | activation, % at 6.8 µM | 1.4% of 370,000 active | AID 652067;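 active = activation above the mean of all tested compounds plus 3 SD, cut at about 5.5% in these data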;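 note: 100% = response to 3 µM Δ7-dafachronic acid high control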
Wnt act = activates Wnt/beta-catenin signaling in a reporter cell assay. activator, plate reader. activation, % at 9.35 µM. AID 743398. 1.2% of 300,000 active; in the data active = activation above about 30%, passing the limit was not always enough; inconclusive = no clear call, values can overlap the other calls;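 note: 0% = neutral control wells and 100% = positive control wells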
ssDAF12 agonist = activators of S. stercoralis DAF-12 nuclear receptor. HEK293 ssDAF-12/GRIP1 lit1-tk-luc reporter, luminescence; % of 3 µM dafachronic acid response. activation, % at 6.8 µM. 1% of 370,000 active;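 active = activation above the mean over all tested compounds plus 3 SD, cut at about 0.9% in these data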;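 note: 0% = DMSO-only wells and 100% = 3 µM delta7-dafachronic acid wells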
hgDAF12 agonist = agonists of H. glycines DAF-12 nuclear receptor. HEK293 GAL4-hgDAF12 UAS-luciferase reporter, agonist luminescence; normalized to butyrate control. activation, % at 6.8 µM. 1.8% of 370,000 active;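 active = activation above a cutoff set at the mean of all screened compounds plus 3 SD, cut at about 10% in these data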;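 note: 0% = DMSO wells and 100% = sodium butyrate wells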
esBAF inh = blocks esBAF chromatin remodeling in mouse ES cells | Bmi1-luciferase knock-in reporter, 24 h; 100% = twice the neutral-well signal | reporter increase, % at 12.5 µM | 2% of 350,000 active; in the data active = activation above about 40%; inconclusive = no clear call, values can overlap the other calls;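 note: 0% = median of the plate's neutral control wells and 100% = double that signal; a rise in the Bmi1 reporter signal indicates esBAF inhibition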
DAX1 inh = blocks DAX1 repression of SF-1 activated StAR promoter; HEK293T StAR-luciferase reporter, SF-1/DAX-1 repression relief; 1.1% of 370,000 active; AID 652010; inhibition, % at 6.8 µM;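 active = inhibition above the mean over all tested compounds plus 3 SD, cut at about 3.6% in these data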;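 note: 0% = DAX-1 cells with DMSO and 100% = cells lacking DAX-1 with DMSO; higher inhibition means more luminescence from relief of DAX-1 repression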
LXR ag = LXR-beta agonism as hcDAF-12 counter-screen. shares compounds with hcDAF-12 act. HEK293 Gal4-LXR tk-luc reporter, luminescence, 24 h; normalized: DMSO 0%, positive control 100%. activation, % at 6.8 µM. 3,400 tested, under 10 active;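 active = mean percent activation of the reporter above a cutoff set as the average over tested compounds plus their standard deviation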
Target sequence (P55055 whole entry, looked up, the tested form may be a part): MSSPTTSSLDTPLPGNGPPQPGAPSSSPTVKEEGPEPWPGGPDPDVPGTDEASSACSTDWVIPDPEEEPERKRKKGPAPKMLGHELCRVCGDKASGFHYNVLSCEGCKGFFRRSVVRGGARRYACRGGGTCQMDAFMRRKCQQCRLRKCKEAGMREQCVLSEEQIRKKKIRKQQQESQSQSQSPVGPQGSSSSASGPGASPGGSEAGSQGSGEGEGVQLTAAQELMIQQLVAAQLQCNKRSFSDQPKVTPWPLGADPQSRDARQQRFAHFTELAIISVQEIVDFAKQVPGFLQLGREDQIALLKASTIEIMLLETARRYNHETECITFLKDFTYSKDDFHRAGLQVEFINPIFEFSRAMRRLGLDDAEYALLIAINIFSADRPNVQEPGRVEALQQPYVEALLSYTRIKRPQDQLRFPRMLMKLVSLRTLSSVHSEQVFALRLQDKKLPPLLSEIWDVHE
hcDAF12 ag = confirmation of H. contortus DAF-12 agonists; shares compounds with hcDAF-12 act; HEK293 hcDAF-12 lit1-tk-luc reporter, luminescence; % of Δ7-dafachronic acid response; activation, % at 6.8 µM; 61% of 3,400 active; AID 743032;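 active = mean activation across triplicate tests above the threshold derived from the earlier primary screen, cut at about 5.5% in these data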;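 note: 0% = DMSO only wells and 100% = 3 µM Δ7-dafachronic acid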
* marks the source's active call; other numbers are inactive results; ? = inconclusive; nt = no result shown.

SMILES	hcDAF-12 act	Wnt act	ssDAF12 agonist	hgDAF12 agonist	esBAF inh	DAX1 inh	LXR ag	hcDAF12 ag
Fc1ccc(/C=N/Nc2nc3ccccc3[nH]2)cc1F	0.9	6.9	-1.7	4.5	nt	0.7	nt	nt
Nc1ccc2c(c1)C(=O)c1cc(Cl)c(Cl)cc1-2	4.7	-2.2	-0.1	2.1	16.0	-1.5	nt	nt
O=C(c1cc2ccccc2oc1=O)N1CCOCC1	6.7*	35.3*	0.4	10.7*	49.5*	2.8	0.8	5.6*
Cc1noc(C(=O)Nc2ccc3c(c2)OCO3)c1Cl	6.7*	12.3	0.7	7.9	51.0*	2.8	0.3	5.5
Cc1ccc(S(=O)(=O)Nc2ccc3c(c2)C(=O)N([C@@H](C)CO)C[C@@H](C)[C@@H](CN(C)C(=O)C2CCCCC2)OCCCC[C@@H](C)O3)cc1	nt	nt	nt	nt	7.6	nt	nt	nt
Oc1cccc2ccc(/C=C/c3ccccc3Cl)nc12	7.1*	20.8	0.8	10.2	17.9	0.0	1.2	6.5*
O=C(N/N=C/c1c[nH]c2ccccc12)c1cccc([N+](=O)[O-])c1	10.2*	nt	0.4	2.4	nt	-0.6	0.1	6.7*
Cc1c(C(=O)N2CCc3ccccc32)oc2ccccc12	14.3*	?	4.6*	18.9*	-13.0	4.4*	1.4	18.5*
COc1ccc(/C(C)=N/Nc2nc3ccccc3nc2C)cc1OC	8.4*	5.3	-0.2	9.0	17.1	1.5	0.0	-0.1
CC(C)(C)c1ccc(C(=O)NNC(=O)C2CCCCC2)cc1	-0.9	nt	-1.2	0.7	nt	0.6	nt	nt
CN1C(=O)c2cc(NS(C)(=O)=O)ccc2OC[C@@H]2O[C@@H](CC(=O)O)CC[C@@H]21	nt	nt	nt	nt	3.9	nt	nt	nt
Cc1cc(C)nc(NC(=O)CSc2nc3ccccc3s2)n1	7.7*	0.4	2.1*	9.9	30.9	3.0	1.0	9.3*
c1cnc2c(OCc3nc4ccccc4[nH]3)cccc2c1	11.0*	25.7	1.2*	8.3	?	2.5	0.8	9.6*
CCOc1ccc(N=NC2C(=O)N(C(N)=S)N=C2C)cc1 (stereo unspecified)	6.6*	13.3	0.9*	8.4	26.9	3.1	0.8	4.8
Nc1ccccc1SSc1ccccc1N	10.5*	5.9	-0.1	4.0	20.7	-1.1	0.2	5.3
COc1ccccc1-c1cnc2c(c1)C(=O)N([C@@H](C)CO)C[C@H](C)[C@@H](CN(C)Cc1cccnc1)O2	nt	nt	nt	nt	-3.2	nt	nt	nt
CO[C@H]1CN(C)C(=O)c2cc(NS(=O)(=O)c3ccccc3F)ccc2OC[C@H](C)NC[C@@H]1C	nt	nt	nt	nt	-5.3	nt	nt	nt
CC(C)NC(=O)c1ccc2c3n(nc2c1)-c1ccccc1CO3	6.9*	17.6	0.2	9.4	-45.0	3.0	1.6	8.1*
O=C(C[C@H]1C=C[C@H](NC(=O)c2cccc(F)c2)[C@@H](CO)O1)Nc1nccs1	nt	nt	nt	nt	-3.6	nt	nt	nt
O=C(Nc1cccc([N+](=O)[O-])c1)c1cc2ccccc2cc1O	-1.9	-13.7	-1.6	-6.0	nt	-3.1	nt	nt
C=CCN1C(=O)C(=O)N(Cc2nc3ccccc3s2)C1=O	9.6*	17.6	1.2*	5.8	26.2	1.3	0.9	9.7*
Cc1ccc(C2c3[nH]c4ccccc4c3C[C@H]3C(=O)N(c4ccccc4C(=O)N4CCC[C@H]4C(=O)O)C(=O)N23)cc1 (stereo partly specified)	7.6*	0.0	0.0	4.3	7.2	0.6	-0.3	3.2
Cc1cc(C)c(S(=O)(=O)NCCn2c(C)cc3ccccc32)c(C)c1	7.1*	-2.4	0.8	7.9	5.3	-1.2	-0.2	0.1
O=C(Nc1nc2c(s1)CCCC2)c1cccs1	9.5*	nt	0.7	9.6	-12.3	3.0	1.3	6.1*
COc1ccc(S(=O)(=O)N(C)C[C@H]2OCCCC[C@@H](C)Oc3ccc(NS(C)(=O)=O)cc3C(=O)N([C@@H](C)CO)C[C@@H]2C)cc1	nt	nt	nt	nt	-0.4	nt	nt	nt
CSc1nc(-c2ccc(C)cc2)nc(N)c1C#N	8.5*	-2.0	2.2*	4.5	-5.1	0.6	0.6	7.8*
CNC(=O)c1sc(-c2ccccc2)nc1C	-1.3	nt	-0.8	3.4	7.9	0.1	nt	nt

Assay outcomes as filed in PubChem.
